Results: PubChem BioAssay (EPA / NIEHS)
The source made the active and inactive calls. Rule for the calls: active = hit-call score of the fitted dose curve at least 0.9, where 1 is the maximum; inactive = score below 0.9.

What was measured:
Settings in all cases: mRNA level, 48 h; actives raise or lower the signal
[1] = read-out: Glutathione S-Transferase (GSTA2), GSTA2 (gene 2939); assay: LTEA_HepaRG_GSTA2: Life Technologies and Expression Analysis (LTEA) Assay for Glutathione S-Transferase (GSTA2) using HepaRG (AID 2283497)
Summary of the method: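 HepaRG, 48 h dosing, 8-pt half-log CRC from 100 uM, 0.5% DMSO vehicle, n=2; RNA → Fluidigm TaqMan qRT-PCR; GSTA2 vs ACTB/GAPDH/POLR2A; gain/loss fit vs DMSO.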

[2] = read-out: growth arrest and DNA damage 45 (GADD45G), GADD45G (gene 10912); assay: LTEA_HepaRG_GADD45G: Life Technologies and Expression Analysis (LTEA) Assay for growth arrest and DNA damage 45 (GADD45G) using HepaRG (AID 2283499)
Summary of the method: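 HepaRG, 48 h exposure, top 100 uM, half-log 8-point series, 0.5% DMSO vehicle, duplicates. Readout: GADD45G transcript by qRT-PCR (Fluidigm array), housekeeping-normalised (ACTB/GAPDH/POLR2A). Bidirectional curve fit vs DMSO baseline.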

[3] = read-out: Glutamate-cysteine ligase regulatory (GCLM), GCLM (gene 2730); assay: LTEA_HepaRG_GCLM: Life Technologies and Expression Analysis (LTEA) Assay for Glutamate-cysteine ligase regulatory (GCLM) using HepaRG (AID 2283500)
Summary of the method: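 Differentiated human HepaRG cells exposed 48 h in serum-free induction medium to 8-point half-log concentrations (top 100 uM, 0.5% DMSO), in duplicate. GCLM mRNA quantified by qRT-PCR, normalized to ACTB, GAPDH, POLR2A; bidirectional fitting versus DMSO.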

[4] = read-out: Glutathione S-transferase M3 (GSTM3), GSTM3 (gene 2947); assay: LTEA_HepaRG_GSTM3: Life Technologies and Expression Analysis (LTEA) Assay for Glutathione S-transferase M3 (GSTM3) using HepaRG (AID 2283501)
Summary of the method: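 qRT-PCR read-out of GSTM3 transcript, normalized to three housekeeping genes, from human HepaRG cells after 48 h chemical exposure. Eight-point half-log series, top 100 uM, 0.5% DMSO vehicle; gain or loss fitted relative to DMSO baseline.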

[5] = read-out: Hypoxia-inducible factor 1-alpha (Homo sapiens) (UniProt Q16665); assay: LTEA_HepaRG_HIF1A: Life Technologies and Expression Analysis (LTEA) Assay for Hypoxia-inducible factor 1 (HIF1A) Trancription factor using HepaRG (AID 2283503);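 note: HIF1A transcript by TaqMan qRT-PCR normalized to ACTB GAPDH and POLR2A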
Summary of the method: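 HepaRG, 48 h exposure, 8-pt half-log series from 100 uM, 0.5% DMSO vehicle, duplicates. Readout: HIF1A transcript by qRT-PCR (Fluidigm array), housekeeping-normalised. Bidirectional curve fit vs DMSO baseline.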

[6] = read-out: 3-Hydroxy-3-Methylglutaryl-CoA Synthase 2 (HMGCS2), HMGCS2 (gene 3158); assay: LTEA_HepaRG_HMGCS2: Life Technologies and Expression Analysis (LTEA) Assay for 3-Hydroxy-3-Methylglutaryl-CoA Synthase 2 (HMGCS2) using HepaRG (AID 2283504)
Summary of the method: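 qRT-PCR read-out of HMGCS2 transcript, normalised to three housekeeping genes, in HepaRG cells after 48 h chemical exposure. Eight-point curves from 100 uM, half-log dilutions, 0.5% DMSO vehicle; gain or loss fitted relative to DMSO baseline.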

HGF (gene 3082) = assay: LTEA_HepaRG_HGF: Life Technologies and Expression Analysis (LTEA) Assay for Hepatocyte Growth Facto (HGF) using HepaRG (AID 2283505)
Summary of the method: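 HepaRG, 48 h dosing, 8-pt half-log series from 100 uM in 0.5% DMSO, duplicates. Readout: TaqMan qRT-PCR of HGF mRNA, housekeeping-normalized; bidirectional curve fit vs DMSO baseline.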

[7] = read-out: Insulin Like Growth Factor 1 (IGF1), IGF1 (gene 3479); assay: LTEA_HepaRG_IGF1: Life Technologies and Expression Analysis (LTEA) Assay for Insulin Like Growth Factor 1 (IGF1) using HepaRG (AID 2283506)
Summary of the method: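 Differentiated human HepaRG cells were dosed for 48 h in serum-free induction medium with 0.5% DMSO, eight half-log concentrations up to 100 uM, in duplicate. IGF1 mRNA was quantified by qRT-PCR normalized to ACTB, GAPDH, POLR2A; bidirectional fitting versus DMSO.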

[8] = read-out: Intercellular Adhesion Molecule 1 (ICAM1), ICAM1 (gene 3383); assay: LTEA_HepaRG_ICAM1: Life Technologies and Expression Analysis (LTEA) Assay for Intercellular Adhesion Molecule 1 (ICAM1) using HepaRG (AID 2283507)
Summary of the method: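 HepaRG, 48 h exposure, 8-pt half-log series from 100 uM, 0.5% DMSO vehicle, duplicates. Readout: TaqMan qRT-PCR mRNA, housekeeping-normalized (ACTB/GAPDH/POLR2A). Bidirectional curve fit vs DMSO baseline.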

[9] = read-out: Insulin-like growth factor-binding protein 1 (IGFBP1), IGFBP1 (gene 3484); assay: LTEA_HepaRG_IGFBP1: Life Technologies and Expression Analysis (LTEA) Assay for Insulin-like growth factor-binding protein 1 (IGFBP1) using HepaRG (AID 2283508)
Summary of the method: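 qRT-PCR mRNA read-out (TaqMan, Fluidigm array), normalised to three housekeeping genes; HepaRG cells, 48 h exposure, 8-pt half-log series from 100 uM, 0.5% DMSO vehicle; bidirectional curve fit vs DMSO baseline.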

[10] = read-out: Interleukin 6 (IL6), IL6 (gene 3569); assay: LTEA_HepaRG_IL6: Life Technologies and Expression Analysis (LTEA) Assay for Interleukin 6 (IL6) using HepaRG (AID 2283509)
Summary of the method: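 HepaRG, ~100,000 cells/well, 48 h pre-culture; serum-free induction medium; cmpd 8-pt half-log from 100 uM, 0.5% DMSO, duplicate, 48 h. Lysis in RLT, TaqMan qRT-PCR; gain or loss vs DMSO.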

[11] = read-out: Interleukin 6 Receptor (IL6R), IL6R (gene 3570); assay: LTEA_HepaRG_IL6R: Life Technologies and Expression Analysis (LTEA) Assay for Interleukin 6 Receptor (IL6R) using HepaRG (AID 2283510)
Summary of the method: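 Differentiated human HepaRG cells, plated 48 h then switched to serum-free induction medium, were dosed in duplicate for 48 h at eight half-log concentrations up to 100 uM in 0.5% DMSO. IL6R mRNA quantified by qRT-PCR, normalized to ACTB/GAPDH/POLR2A; bidirectional fit versus DMSO.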

[12] = read-out: Potassium channel subfamily K member 1 (KCNK1), KCNK1 (gene 3775); assay: LTEA_HepaRG_KCNK1: Life Technologies and Expression Analysis (LTEA) Assay for Potassium channel subfamily K member 1 (KCNK1) using HepaRG (AID 2283511)
Summary of the method: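 Gain or loss of KCNK1 mRNA is the read-out, quantified by qRT-PCR against three housekeeping genes after 48 h chemical treatment of human HepaRG liver cells. Concentrations ran from 100 uM downward in half-log steps, vehicle 0.5% DMSO.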

[13] = read-out: Keratin 19 (KRT19), KRT19 (gene 3880); assay: LTEA_HepaRG_KRT19: Life Technologies and Expression Analysis (LTEA) Assay for Keratin 19 (KRT19) using HepaRG (AID 2283512)
Summary of the method: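 HepaRG, 48 h chemical exposure, 8-pt half-log CRC from 100 uM, 0.5% DMSO vehicle, duplicates. Readout: TaqMan qRT-PCR of KRT19 mRNA, housekeeping-normalized (ACTB/GAPDH/POLR2A). Bidirectional fit vs DMSO baseline.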

[14] = read-out: JUN Transcription Factor, JUN (gene 3725); assay: LTEA_HepaRG_JUN: Life Technologies and Expression Analysis (LTEA) Assay for JUN Transcription Factor using HepaRG (AID 2283513)
Summary of the method: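 Differentiated HepaRG cells were exposed to chemicals for 48 h in serum-free induction medium, 8 concentrations from 100 uM in half-log steps, 0.5% DMSO vehicle, in duplicate. JUN mRNA was quantified by TaqMan qRT-PCR, normalized to ACTB, GAPDH, POLR2A.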

[15] = read-out: Lipase C (LIPC), LIPC (gene 3990); assay: LTEA_HepaRG_LIPC: Life Technologies and Expression Analysis (LTEA) Assay for Lipase C (LIPC) using HepaRG (AID 2283514)
Summary of the method: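 Read-out is LIPC transcript level by TaqMan qRT-PCR, normalized to three housekeeping genes, after 48 h chemical treatment of human HepaRG liver cells. Curves span eight concentrations topping at 100 uM; activity in either direction scored relative to 0.5% DMSO.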

[16] = read-out: Lipoprotein lipase (LPL), LPL (gene 4023); assay: LTEA_HepaRG_LPL: Life Technologies and Expression Analysis (LTEA) Assay for Lipoprotein lipase (LPL) using HepaRG (AID 2283515)
Summary of the method: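 Read-out is LPL transcript level by qRT-PCR, normalized to three housekeeping genes and fitted bidirectionally against the DMSO control. Human HepaRG cells received chemicals for 48 h at up to 100 uM.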

[17] = read-out: MicroRNA 122 (MIR122), gene 406906; assay: LTEA_HepaRG_MIR122: Life Technologies and Expression Analysis (LTEA) Assay for MicroRNA 122 (MIR122) using HepaRG (AID 2283516); note: the transcript read is the microRNA miR-122
Summary of the method: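 Differentiated human HepaRG cells were exposed 48 h in serum-free induction medium to eight half-log concentrations (top 100 uM, 0.5% DMSO). Transcript level was measured by TaqMan qRT-PCR, normalized to ACTB, GAPDH and POLR2A, and fitted bidirectionally versus DMSO.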

[18] = read-out: Heat shock 70 kDa protein 1 (HSPA1A), gene 3303; assay: LTEA_HepaRG_HSPA1A: Life Technologies and Expression Analysis (LTEA) Assay for Heat shock 70 kDa protein 1 (HSPA1A) using HepaRG (AID 2283502)
Summary of the method: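 Differentiated human HepaRG cells in serum-free induction medium were exposed in duplicate for 48 h to eight concentrations (top 100 uM, half-log steps, 0.5% DMSO). HSPA1A mRNA was quantified by qRT-PCR, normalized to ACTB, GAPDH and POLR2A, and fitted bidirectionally against DMSO.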

Measured: AC50

Hypoxia-inducible factor 1-alpha (Homo sapiens), sequence (Q16665 whole entry, looked up): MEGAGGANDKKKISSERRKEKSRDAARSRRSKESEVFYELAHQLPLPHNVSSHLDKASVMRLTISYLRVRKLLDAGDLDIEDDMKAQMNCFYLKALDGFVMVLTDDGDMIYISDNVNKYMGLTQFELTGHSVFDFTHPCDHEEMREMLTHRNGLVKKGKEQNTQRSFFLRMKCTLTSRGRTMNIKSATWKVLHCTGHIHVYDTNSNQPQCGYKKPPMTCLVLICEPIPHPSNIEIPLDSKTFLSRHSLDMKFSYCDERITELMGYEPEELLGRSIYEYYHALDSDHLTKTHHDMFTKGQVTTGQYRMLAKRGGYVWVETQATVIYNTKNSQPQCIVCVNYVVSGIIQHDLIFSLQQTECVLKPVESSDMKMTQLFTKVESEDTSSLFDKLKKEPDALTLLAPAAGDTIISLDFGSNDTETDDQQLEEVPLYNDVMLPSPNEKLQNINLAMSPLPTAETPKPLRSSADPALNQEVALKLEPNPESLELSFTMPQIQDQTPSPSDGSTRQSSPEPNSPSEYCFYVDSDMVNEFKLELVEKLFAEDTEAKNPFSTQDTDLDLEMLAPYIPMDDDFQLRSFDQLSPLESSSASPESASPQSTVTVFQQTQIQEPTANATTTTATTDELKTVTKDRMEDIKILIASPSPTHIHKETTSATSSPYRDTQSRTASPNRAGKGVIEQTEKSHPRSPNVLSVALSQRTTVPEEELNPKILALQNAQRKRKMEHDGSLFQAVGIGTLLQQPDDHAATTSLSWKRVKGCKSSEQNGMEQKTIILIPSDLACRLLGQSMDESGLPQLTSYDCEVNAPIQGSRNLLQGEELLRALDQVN

CCCCC(CC)COC(=O)c1ccc(C(=O)OCC(CC)CCCC)cc1 (stereo unspecified)
not listed: [18]
inactive: all other assays above

CCCN(C1CCN(C(=O)C2CCNCC2)CC1)[C@@H]1CCc2ccc(OC)cc2C1
active: [1] 81 µM | [4] 50 µM | [18] 79.6 µM | [7] 50 µM | [8] 77.4 µM | [9] 69.5 µM | [10] 84.2 µM | [11] 50 µM | [13] 13.6 µM | [15] 69.6 µM | [17] 80 µM
inactive: [2] | [3] | HGF (gene 3082) | [12] | [14] | [16]

Fc1ccccc1[C@@H](F)COC1CCC(Nc2ncnc3[nH]ncc23)CC1 (stereo partly specified)
inactive: [3] | [12] | [14]
active: [1] 37.5 µM | [2] 30 µM | [4] 65.2 µM | [6] 45.2 µM | [7] 50 µM | [8] 50 µM | [9] 63.8 µM | [10] 73.7 µM | [13] 12.6 µM | [15] 50 µM | [16] 28 µM | [17] 56.5 µM

C1N2CN3CN1CN(C2)C3
not listed: [5] | [18]
inactive: all other assays above

CCC(C)(C)C(=O)O[C@H]1C[C@@H](C)C=C2C=C[C@H](C)[C@H](CC[C@@H]3C[C@@H](O)CC(=O)O3)[C@H]21
not listed: [5] | [18]
inactive: all other assays above

Clc1nc(Cl)c(Cl)c(Cl)c1Cl
not listed: [18]
inactive: all other assays above

CCn1nc(Cc2ccccc2)cc1C1CCN(C[C@H]2C[C@H](N(C)[C@@H](C(=O)O)C(C)C)C[C@@H]2c2cccc(F)c2)CC1
active: [1] 50 µM | [2] 76.1 µM | [6] 50 µM | [7] 37.7 µM | [8] 50 µM | [9] 73.6 µM | [13] 34.9 µM | [16] 50 µM
not listed: [5]
inactive: all other assays above

Cc1ccc(O)cc1
not listed: [5]
inactive: all other assays above

Oc1ccc2c(c1)-c1ccccc1C2
active: [13] 25 µM | [16] 25.2 µM
not listed: [18]
inactive: all other assays above
